# Bioassay records from PubChem.
# HCV inhibitor = qHTS Assay for Inhibitors of Hepatitis C Virus (HCV) | 3.4% of 340,000 active | Huh7.5.1 HCVcc-Cre infection, luciferase reporter, 44 h | Potency, µM (doses to about 41.8 µM), for inactives: at the top dose activity change, negative = inhibition, hits mostly inhibitors; further: potency means the concentration at half of the fitted maximal effect
#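 Luciferase read-out (15 sec integration) after a 15 min room-temperature substrate step quantifies HCVcc-Cre infection. Cells, 1,000 per well, had compound added 4 h post-plating, then virus at ~0.5 moi, and were cultured 44 h.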
# Pf growth 48h = Primary qHTS for delayed death inhibitors of the malarial parasite plastid, 48 hour incubation; P. falciparum luciferase growth in erythrocytes, 48 h; Potency, µM (highest dose often 28.7 µM), for the others: at the highest dose activity change, negative = inhibition, most hits filed as inhibitors; 5.9% of 310,000 active; AID 504832, 2011; further: potency means the concentration at half of the fitted maximal effect
#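 Cell-based growth assay: transgenic P. falciparum expressing firefly luciferase, cultured in red cells within RPMI 1640 containing 0.5% w/v Albumax, 24 mM bicarbonate and gentamycin. A drop in luciferase activity indicates inhibition.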
# HCMV antiviral = qHTS Assay for inhibitors of the human cytomegalovirus (HCMV). HFF cells, HCMV-luciferase reporter, 72 h; hits give low values. activity change, negative = inhibition, % at 57.5 µM. 4.5% of 410,000 active. AID 1259415, 2018; in the data active means activity change below about -60%; inconclusive means no clear call, values can overlap the other calls; inactive means above about -39%
#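 Steps: HFFs plated, 16 h 37C; compounds added; HCMV-luciferase added to MOI 1 PFU/cell; 72 h 37C; OneGlo reagent, 5 min room temperature; luminescence read, normalized to controls.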
# Pf growth 96h = Primary qHTS for delayed death inhibitors of the malarial parasite plastid, 96 hour incubation | P. falciparum luciferase reporter growth, 96 h | Potency, µM (top dose mostly 28.7 µM), for inactives: at the highest dose activity change, negative = inhibition, usual class: inhibitors | 6.9% of 320,000 active; further: potency means the concentration at half of the fitted maximal effect
#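 Two-generation exposure (96 h) targets delayed-death phenotype. Reporter parasites carrying integrated firefly luciferase, in red cells at 2% hematocrit and 0.05% parasitemia final, kept at 37 C, 5% CO2; luminescence loss indicates inhibition.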
# Active calls of the source: *; ? = inconclusive; nt = not tested or not shown; ! = repeats disagree. The list is not random: actives were taken first. Their share in the collection is about 13%. Unless noted, the call rests on the fitted dose curve; in most records, active means well fitted inhibition curve with a large enough effect; inconclusive means small, poorly fitted or top-dose-only effect, or another doubt; inactive means no such curve, though single readings can be large or run the other way. On the % scale 0 is the no-effect control and ±100 the full control effect.
SMILES,HCV inhibitor,Pf growth 48h,HCMV antiviral,Pf growth 96h
CC1(C)Cc2c(sc3ncn(N)c(=N)c23)CO1,-1.6%,-2.4%,-9.0,?
O=C(O)c1ccccc1SSc1ccccc1C(=O)O,16.1%,19.8%,-25.6,21.3%
O=C(CCCC1=NS(=O)(=O)c2ccccc2N1)N1CCN(c2ccc([N+](=O)[O-])cc2)CC1,-17.2%,8.28µM*,-18.4,?
Cc1ccc(NC(=O)C2CCN(c3nc(-c4ccc(C(C)C)cc4)no3)CC2)c(Cl)c1,nt,nt,-69.4*,nt
O=C(NNC(=S)NC1CCCCC1)c1ccccc1Br,4.5%,13.1µM*,-24.4,?
CN(C)c1ccnc2sc(C(=O)NCc3ccccc3)c(N)c12,12.6µM*,?,-23.1,-29.8%
c1ccc2cc(CSCc3nc4ccccc4[nH]3)ccc2c1,?,13.1µM*,?,?
FC(F)(F)c1cc(-c2ccccc2)nc(NCc2cccnc2)n1,?,3.7µM*,41.3,?
O=C(CSc1nc2nn(-c3ccccc3)c(=O)c-2c2n1CCCCC2)NCCCc1ccccc1,?,9.28µM*,-5.3,?
S=C(Nc1ccc(Cl)cc1)c1nc2ccccc2[nH]1,11.2µM*,-42.1%,-36.0,?
Fc1ccc(-c2nc3ccccn3c2NCc2ccc3c(c2)OCO3)cc1,-10.6%,8.28µM*,-10.5,-1.0%
Oc1ccccc1C1Nc2cccc3cccc(c23)N1,8.0%,13.1µM*,-15.9,-7.2%
N#Cc1nc(Cc2cccc3ccccc23)oc1NCc1ccco1,-18.1%,?,-0.6,?
O=C(c1cccc(NS(=O)(=O)c2ccccc2)c1)N1CCCC1,10.5%,2.8%,-3.8,11.7%
N=c1c(C(=O)NC2CCCC2)cc2c(=O)n3ccccc3nc2n1CC1CCCO1 (stereo unspecified),-15.0%,13.1µM*,22.7,?
Cc1ccc(NC(c2cccc(Cl)c2)c2nnc(-c3ccccc3)o2)cc1F (stereo unspecified),nt,nt,11.2,nt
CCOc1ccc(Cn2c(CNS(=O)(=O)c3ccc([N+](=O)[O-])cc3)nc3cccnc32)cc1,nt,nt,-20.2,nt
Cc1ccccc1C(=O)Nc1cccc(NC(=O)Cn2cnc3c(=O)n(C)c(=O)n(C)c32)c1,?,?,-64.1*,nt
C=C(NCc1ccccc1)c1ccccc1O,nt,-8.6%,nt,-13.9%
COc1ccc(NC(=O)CC2C(=O)N(C)C(=S)N2Cc2ccco2)cc1 (stereo unspecified),-2.0%,-6.8%,-27.1,294.2%
COc1ccc(C2c3c(-c4ccc(F)cc4)n[nH]c3C(=O)N2c2ccccc2)cc1OC (stereo unspecified),nt,nt,-9.2,nt
CCOC(=O)c1ccc(NC(=O)CC2Nc3cc(C)c(C)cc3NC2=O)cc1 (stereo unspecified),nt,nt,-15.2,nt
O=C(Nc1nc2ccc(Cl)cc2s1)c1ccco1,5.6%,188.5%,42.9,nt
S=C1NC[C@H](Cc2ccccc2)N1CC1CCN(CCCC2CCCCC2)CC1,nt,nt,-104.8*,nt
O=S(=O)(c1ccc(Cl)cc1Cl)n1ccnc1,nt,nt,2.2,nt
SMILES,HCV inhibitor,Pf growth 48h,HCMV antiviral,Pf growth 96h
N#Cc1ccc(OCC(=O)Nc2nc(-c3cccnc3)cs2)cc1,?,11.7µM*,29.4,?
CCOC(=O)C1=C(c2ccccc2)Nc2ncnn2C1c1cccc(OC)c1OC (stereo unspecified),-6.3%,?,23.6,1.85µM*
COCCCNC(=O)Cn1c(=O)n(-c2cccc(C)c2)c(=O)c2c3c(sc21)CN(C(C)=O)CC3,nt,nt,3.2,nt
Cc1cc(C)cc(NC(=O)CCN2C(=O)c3ccccc3Sc3ncccc32)c1,nt,nt,-60.5*,nt
COc1ccc(C(C)=O)cc1CN1CCCCC1,5.3%,-6.1%,-7.7,-20.2%
Cc1c(C(N)=O)nnn1-c1ccc(Br)cc1,nt,nt,1.9,nt
Cc1cccc(OCC(=O)NNC(=O)C2CCN(c3ncnc4sc(C)c(C)c34)CC2)c1,-13.1%,?,-38.7,0.0%
